Columns and labels:
Details in all cases: concentration: 1 μM, replicates: in singlicate; n = 1
PIK3C2G = test system: PIK3C2G
PIK3CA = test system: PIK3CA
PIK3CB = test system: PIK3CB
PIK3CD = test system: PIK3CD
PIK3CG = test system: PIK3CG
PIK4CB = test system: T1, PIK4CB
T1 construct: gene PI4KB

PIKFYVE = test system: PIKFYVE
PIM1 = test system: PIM1
PIM2 = test system: PIM2
PIM3 = test system: PIM3
PIP5K1A = test system: PIP5K1A
PIP5K1C = test system: PIP5K1C
PIP5K2B = test system: PIP5K2B
PIP5K2C = test system: T2, PIP5K2C
T2 construct: gene PIP4K2C

PKAC-alpha = test system: T3, PKAC-alpha
T3 construct: gene PRKACA

PKAC-beta = test system: T4, PKAC-beta
T4 construct: gene PRKACB

PKMYT1 = test system: PKMYT1
PKN1 = test system: PKN1
PKN2 = test system: PKN2
PLK1 = test system: PLK1
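Note: KINOMEscan kinase panel screen.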

Row | SMILES | %Inh (PIK3C2G) [%] | %Inh (PIK3CA) [%] | %Inh (PIK3CB) [%] | %Inh (PIK3CD) [%] | %Inh (PIK3CG) [%] | %Inh (PIK4CB) [%] | %Inh (PIKFYVE) [%] | %Inh (PIM1) [%] | %Inh (PIM2) [%] | %Inh (PIM3) [%] | %Inh (PIP5K1A) [%] | %Inh (PIP5K1C) [%] | %Inh (PIP5K2B) [%] | %Inh (PIP5K2C) [%] | %Inh (PKAC-alpha) [%] | %Inh (PKAC-beta) [%] | %Inh (PKMYT1) [%] | %Inh (PKN1) [%] | %Inh (PKN2) [%] | %Inh (PLK1) [%]
1 | Cl.N#CCc1ccc(Nc2nccc(Nc3ccc(Oc4ccccc4)cc3)n2)cc1 [GW639905] | 7 | 0 | 0 | 0 | 0 | 0 | 13 | 0 | 0 | 0 | 26 | 34 | 20 | 78 | 0 | 0 | 0 | 39 | 0 | 0
2 | CCNc1nccc(-c2c(-c3ccc(F)cc3)ncn2C2CCN(C)CC2)n1 | 26 | 0 | 0 | 0 | 10 | 0 | 0 | 6 | 4 | 30 | 0 | 0 | 0 | 0 | 20 | 0 | 0 | 0 | 0 | 0
3 | CCOc1nccc(-c2c(-c3ccc(F)cc3)ncn2C2CCNCC2)n1 [SB-249175] | 1 | 9 | 0 | 18 | 45 | 3 | 7 | 0 | 3 | 5 | 0 | 14 | 0 | 21 | 11 | 25 | 23 | 6 | 18 | 9
4 | Cc1ccc(-c2ccc3occ(-c4ccc(S(C)=O)cc4)c3c2)nn1 (stereo not shown) | 18 | 0 | 0 | 2 | 8 | 0 | 3 | 4 | 9 | 4 | 0 | 42 | 17 | 58 | 0 | 0 | 11 | 0 | 9 | 0
5 | Cc1ccc(C)c(NC(=O)Nc2ccc(C)c(-c3ccc(C(=O)Nc4ccncc4)cc3)c2)c1 [GSK1398473] | 0 | 0 | 0 | 0 | 0 | 8 | 0 | 16 | 0 | 1 | 0 | 0 | 8 | 2 | 27 | 20 | 17 | 26 | 0 | 0
6 | CN(C)CCOc1ccc(-c2cc(-c3ccc(Cl)c(O)c3)c(-c3ccncc3)[nH]2)cc1.Cl.Cl [SB-684387] | 30 | 9 | 54 | 8 | 13 | 26 | 45 | 22 | 0 | 13 | 45 | 54 | 7 | 20 | 33 | 10 | 0 | 39 | 0 | 3
7 | Nc1ncc(-c2ccc3nccc(-c4ccncc4)c3c2)cc1S(=O)(=O)N1CCCCC1 [GSK1693850] | 99.8 | 100 | 96.9 | 100 | 100 | 95.9 | 0 | 8 | 0 | 0 | 0 | 40 | 0 | 62 | 1 | 0 | 0 | 9 | 0 | 76
8 | COC(=O)Nc1nc2ccc(Oc3ccc(CC(=O)Nc4cc(C(F)(F)F)ccc4F)cc3)cc2[nH]1 [GW680903] | 0 | 0 | 0 | 0 | 0 | 0 | 5 | 19 | 0 | 0 | 7 | 37 | 2 | 31 | 0 | 0 | 0 | 0 | 0 | 0
9 | Cc1ccc(NC(=O)c2ccc(Cl)c(Cl)c2)cc1-c1ccc(C(=O)Nc2ccncc2)cc1 [GSK1398460] | 0 | 3 | 69 | 0 | 0 | 3 | 0 | 0 | 0 | 3 | 0 | 0 | 0 | 0 | 13 | 7 | 31 | 1 | 15 | 0
10 | O=C(Nc1n[nH]c2nc(-c3ccccc3O)ccc12)C1CC1 [SB-711880] | 0 | 0 | 0 | 0 | 17 | 24 | 30 | 0 | 0 | 0 | 0 | 77 | 0 | 43 | 0 | 0 | 7 | 0 | 0 | 0
11 | CCn1c(-c2nonc2N)nc2c(-c3ccccc3)ncc(OCCCN)c21.O=C(O)C(F)(F)F.O=C(O)C(F)(F)F [GSK260205] | 9 | 0 | 0 | 1 | 0 | 0 | 98.8 | 62 | 2 | 44 | 35 | 87 | 10 | 29 | 97.6 | 97.7 | 0 | 84 | 0 | 0
12 | COc1ccc(C)c(Nc2ccnc(Nc3ccc(-c4cnc[nH]4)cc3)n2)c1.Cl [GW784041] | 11 | 0 | 0 | 0 | 11 | 58 | 0 | 0 | 9 | 0 | 0 | 33 | 33 | 67 | 8 | 22 | 2 | 0 | 0 | 11
13 | COc1cccc(NC(=O)NCCNc2ccnc(Nc3ccc(F)cc3)n2)c1 [GSK1379879] | 10 | 0 | 0 | 0 | 0 | 0 | 8 | 13 | 0 | 0 | 40 | 63 | 13 | 29 | 0 | 0 | 1 | 12 | 0 | 0
14 | Cn1cc(-c2ccc3c(c2)CCN3C(=O)Cc2cc(F)cc(C(F)(F)F)c2)c2c(N)ncnc21 [GSK2635225] | 47 | 0 | 8 | 0 | 0 | 0 | 0 | 2 | 0 | 6 | 27 | 28 | 2 | 15 | 6 | 0 | 0 | 6 | 0 | 8
15 | Cc1nn2c(=O)cc(N3CCO[C@H](C)C3)nc2n1Cc1cccc(Cl)c1Cl [GSK2373693] | 89 | 23 | 0 | 100 | 94 | 11 | 8 | 10 | 0 | 0 | 0 | 83 | 4 | 0 | 23 | 14 | 62 | 43 | 0 | 0
16 | Cl.O=C(Nc1ccc(Oc2ccc3[nH]c(NC(=O)c4ccco4)nc3c2)cc1)Nc1cc(C(F)(F)F)ccc1F [GW683134] | 0 | 100 | 0 | 8 | 99.9 | 18 | 0 | 0 | 0 | 0 | 0 | 10 | 0 | 0 | 0 | 8 | 0 | 7 | 0 | 0
17 | O=C(O)C(F)(F)F.O=c1[nH]ccc2nc(N[C@@H]3CCNC3)nc(Nc3cc(Cl)cc(Cl)c3)c12 [GSK2188764] | 18 | 7 | 25 | 43 | 53 | 56 | 20 | 44 | 0 | 66 | 75 | 75 | 86 | 85 | 20 | 35 | 8 | 83 | 81 | 81
18 | CC(C)(C)c1ccc(C(=O)Nc2cn3cc(-n4ccnc4)ccc3n2)cc1 | 32 | 0 | 3 | 0 | 4 | 2 | 5 | 7 | 0 | 0 | 2 | 4 | 0 | 95.3 | 37 | 0 | 0 | 10 | 0 | 0
19 | CCn1cnc2c(NCc3ccccc3)ncnc21 [SKF-96418] | 0 | 0 | 0 | 0 | 0 | 4 | 23 | 21 | 0 | 0 | 21 | 22 | 0 | 0 | 0 | 0 | 0 | 0 | 0 | 14
20 | O=C(Nc1c(F)cccc1F)c1cc(C(=O)c2ccccc2F)c[nH]1 [GSK1326180] | 0 | 0 | 0 | 0 | 0 | 0 | 0 | 0 | 0 | 0 | 34 | 49 | 0 | 25 | 0 | 5 | 3 | 8 | 0 | 18

Source: article PMC5540273 (PLoS ONE, 2017)
